In PubChem BioAssay one finds composite z-score and z-score data, which are given here for 15 compounds.

Active and inactive are the calls of the source.

Test [1] is described as follows: binders of probe aFSTL3 on microarray, primary screen, stem cell growth factor project, biochemical, small-molecule microarray, fluorescence 635/667 (AID 1064).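 Also: measures binding of the biotinylated anti-FSTL3 antibody to printed compounds.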 The conditions noted are these: higher = more signal.
Test [2] can be described thus: binders from COS7 lysate, DM2A8 probe, primary screen, torsin A project, cell lysate, small-molecule microarray, fluorescence 635/667 (AID 1065). The conditions noted are these: higher = more signal, COS7 lysate expressing mutant human TOR1A.
Test [3] can be described thus: binders of probe aFGF2 on microarray, primary screen, stem cell growth factor project, biochemical, small-molecule microarray, fluorescence 635/667 (AID 1067).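 Also: measures binding of biotinylated aFGF2 protein to printed compounds on slides; z-score merges feature fluorescence and signal-to-noise across triplicate slides.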 To be noted: higher = more signal.
Test [4] is described as follows: binders of probe aFGF10 on microarray, primary screen, stem cell growth factor project, biochemical, small-molecule microarray, fluorescence 635/667 (AID 1071).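 Also: score merges 667 nm spot intensity and signal to noise from triplicate slides.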 The conditions noted are these: higher = more signal.
In test [5] the target is Neurogenic locus notch homolog protein 2 (Homo sapiens) (UniProt Q04721). Kind of test: Notch2 binders on small-molecule microarrays, primary screen, biochemical, small-molecule microarray, 635 nm fluorescence, stem cell growth factors (AID 1073). To be noted: Notch2 binding, higher = more signal.
Test [6] has as its target Pro-neuregulin-1, membrane-bound isoform (Homo sapiens) (UniProt Q02297). Kind of test: NRG1 binders on small-molecule microarrays, primary screen, psychiatric disease protein project, biochemical, small-molecule microarray, fluorescence 635/667 (AID 1075).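 Also: score combines 667 nm spot fluorescence with signal to noise.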 The conditions noted are these: NRG1 binding, 635 nm fluorescence, higher = more signal.
Test [7] has as its system Neuregulin-1 EGF-like domain. Kind of test: binders of neuregulin-1 EGF-like domain, primary screen, biochemical, small-molecule microarray, 635 nm fluorescence (AID 1081).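 Also: binding of the protein to compounds printed on small-molecule microarray slides.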 The conditions noted are these: small-molecule microarray binding, higher = more signal.
Test [8] in a line: FRG1 promoter luciferase signal modulators, primary screen, FRG1 inhibition for FSHD, cell-based, C2C12 myotubes, firefly/Renilla luciferase, luminescence (AID 1084). The conditions noted are these: higher = more signal, called active from +8 up or from −8 down.
The nature of test [9]: binders of probe aFST on microarray, primary screen, stem cell growth factor project, biochemical, small-molecule microarray, fluorescence 635/667 (AID 1086).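 Also: score merges 667 nm fluorescence with signal-to-noise of each printed compound spot.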 The conditions noted are these: higher = more signal.
A short description of test [10]: binders of probe aHhip on microarray, primary screen, stem cell growth factor project, biochemical, small-molecule microarray, fluorescence 635/667 (AID 1087).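 Also: score merges spot fluorescence at 667nm with spot signal to noise ratio.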 To be noted: higher = more signal.

Pro-neuregulin-1, membrane-bound isoform (Homo sapiens), sequence (Q02297 whole entry, looked up, the tested form may be a part, canonical isoform): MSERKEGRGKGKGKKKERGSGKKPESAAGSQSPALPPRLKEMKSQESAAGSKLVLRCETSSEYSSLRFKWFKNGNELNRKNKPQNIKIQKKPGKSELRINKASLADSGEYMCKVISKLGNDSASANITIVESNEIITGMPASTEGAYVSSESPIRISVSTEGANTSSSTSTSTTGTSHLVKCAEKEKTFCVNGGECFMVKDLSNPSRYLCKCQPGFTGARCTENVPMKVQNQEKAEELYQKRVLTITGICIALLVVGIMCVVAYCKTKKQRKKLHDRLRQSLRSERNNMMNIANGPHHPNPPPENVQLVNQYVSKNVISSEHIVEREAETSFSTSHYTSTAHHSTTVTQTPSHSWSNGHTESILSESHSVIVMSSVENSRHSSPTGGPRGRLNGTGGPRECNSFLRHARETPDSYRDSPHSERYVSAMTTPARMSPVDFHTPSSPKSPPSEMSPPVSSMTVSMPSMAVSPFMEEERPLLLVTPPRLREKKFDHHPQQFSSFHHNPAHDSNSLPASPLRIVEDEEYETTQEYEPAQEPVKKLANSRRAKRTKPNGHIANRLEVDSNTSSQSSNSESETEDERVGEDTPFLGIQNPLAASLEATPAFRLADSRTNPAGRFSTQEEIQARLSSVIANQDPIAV
Neurogenic locus notch homolog protein 2 (Homo sapiens), sequence (Q04721 whole entry, looked up, canonical isoform): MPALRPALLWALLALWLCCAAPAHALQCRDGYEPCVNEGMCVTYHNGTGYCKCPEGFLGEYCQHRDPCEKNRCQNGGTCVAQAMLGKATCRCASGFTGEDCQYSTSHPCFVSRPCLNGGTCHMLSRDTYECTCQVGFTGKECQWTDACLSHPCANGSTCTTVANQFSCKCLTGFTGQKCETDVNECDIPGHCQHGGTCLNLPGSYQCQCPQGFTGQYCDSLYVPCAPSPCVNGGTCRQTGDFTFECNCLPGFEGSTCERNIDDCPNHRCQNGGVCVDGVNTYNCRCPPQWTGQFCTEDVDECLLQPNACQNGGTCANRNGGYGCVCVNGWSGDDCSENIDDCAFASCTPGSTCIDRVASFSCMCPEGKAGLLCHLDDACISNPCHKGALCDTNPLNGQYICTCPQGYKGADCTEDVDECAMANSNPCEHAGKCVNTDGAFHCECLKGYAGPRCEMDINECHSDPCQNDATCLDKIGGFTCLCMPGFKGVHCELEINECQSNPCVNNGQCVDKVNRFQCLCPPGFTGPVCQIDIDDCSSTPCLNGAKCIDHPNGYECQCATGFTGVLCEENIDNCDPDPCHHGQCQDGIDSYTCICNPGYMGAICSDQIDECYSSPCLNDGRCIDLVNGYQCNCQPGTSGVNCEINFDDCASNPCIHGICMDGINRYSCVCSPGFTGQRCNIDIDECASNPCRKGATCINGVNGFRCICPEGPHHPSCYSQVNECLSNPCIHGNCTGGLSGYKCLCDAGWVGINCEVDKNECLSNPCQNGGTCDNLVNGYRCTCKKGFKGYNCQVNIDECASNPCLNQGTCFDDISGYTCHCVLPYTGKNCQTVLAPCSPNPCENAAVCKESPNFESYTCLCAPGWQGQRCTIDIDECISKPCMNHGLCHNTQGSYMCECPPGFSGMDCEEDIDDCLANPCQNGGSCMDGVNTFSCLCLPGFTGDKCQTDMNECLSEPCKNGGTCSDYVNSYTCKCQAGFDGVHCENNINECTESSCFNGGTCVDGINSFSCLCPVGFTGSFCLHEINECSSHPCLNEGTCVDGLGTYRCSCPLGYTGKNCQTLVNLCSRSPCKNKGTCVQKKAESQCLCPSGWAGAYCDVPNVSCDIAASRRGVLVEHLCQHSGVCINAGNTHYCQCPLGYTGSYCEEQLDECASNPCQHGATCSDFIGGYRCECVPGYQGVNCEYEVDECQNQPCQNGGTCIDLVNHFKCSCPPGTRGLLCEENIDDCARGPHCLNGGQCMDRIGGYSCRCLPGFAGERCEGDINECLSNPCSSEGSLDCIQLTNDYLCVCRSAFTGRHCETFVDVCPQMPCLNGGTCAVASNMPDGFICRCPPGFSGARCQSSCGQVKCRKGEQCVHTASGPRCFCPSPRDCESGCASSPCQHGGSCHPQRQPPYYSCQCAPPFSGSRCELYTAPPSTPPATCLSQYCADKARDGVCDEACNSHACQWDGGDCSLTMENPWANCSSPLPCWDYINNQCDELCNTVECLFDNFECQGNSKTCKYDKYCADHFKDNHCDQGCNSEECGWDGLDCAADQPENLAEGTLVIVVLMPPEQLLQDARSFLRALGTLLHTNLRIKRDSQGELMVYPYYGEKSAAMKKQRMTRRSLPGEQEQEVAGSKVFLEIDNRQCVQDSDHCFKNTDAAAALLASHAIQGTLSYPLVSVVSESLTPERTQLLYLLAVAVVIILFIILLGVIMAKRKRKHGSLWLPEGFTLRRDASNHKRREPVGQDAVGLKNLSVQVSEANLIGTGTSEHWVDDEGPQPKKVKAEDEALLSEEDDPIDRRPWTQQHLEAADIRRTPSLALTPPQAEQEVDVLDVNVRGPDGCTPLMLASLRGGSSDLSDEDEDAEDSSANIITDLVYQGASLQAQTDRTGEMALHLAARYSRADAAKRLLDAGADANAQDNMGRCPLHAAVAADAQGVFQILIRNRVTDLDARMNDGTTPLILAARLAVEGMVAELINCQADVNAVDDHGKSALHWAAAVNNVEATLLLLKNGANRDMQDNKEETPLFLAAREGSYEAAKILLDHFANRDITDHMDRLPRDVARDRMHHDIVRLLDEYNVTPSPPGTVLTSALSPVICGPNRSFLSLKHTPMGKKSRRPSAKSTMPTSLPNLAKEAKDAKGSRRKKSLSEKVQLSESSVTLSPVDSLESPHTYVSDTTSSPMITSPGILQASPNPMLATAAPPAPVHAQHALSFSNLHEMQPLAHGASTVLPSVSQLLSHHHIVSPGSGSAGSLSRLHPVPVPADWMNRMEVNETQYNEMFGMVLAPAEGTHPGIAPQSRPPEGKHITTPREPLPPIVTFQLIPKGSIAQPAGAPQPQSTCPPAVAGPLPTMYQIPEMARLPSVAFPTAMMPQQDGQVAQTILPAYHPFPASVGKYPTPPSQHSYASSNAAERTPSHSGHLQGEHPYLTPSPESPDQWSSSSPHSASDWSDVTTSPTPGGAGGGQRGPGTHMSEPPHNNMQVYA

Take `CCOC(=O)C1=CC[C@@H](c2ccccc2)N(S(=O)(=O)c2ccc(C)cc2)[C@H]1C#N`: the composite z-score in [1] was -0.18; in test [2], -0.0196; in test [3] it was -0.0381; in test [4] it was 0.848; in [5], 1.25; in test [6], 0.741. In addition, the composite z-score in [7] was 1.29; in test [9], 1.1; in test [10], -0.191. Besides, the z-score in test [8] was 1.04 (inactive).

As for `CCC(CC)C(O)C1C=CC2C(=O)N(C)C(=O)C2N1N1CCCCC1` (stereo not given), the composite z-score worked out at 0.104 in test [1]; 0.816 in test [2]; 0.121 in [3]; 0.837 in test [4]; 1.31 in [5]; 1.83 in [6]. Also, the values for the composite z-score in [7], in [9] and in [10] were 1.23, 1.29 and 0.281, respectively. For the same compound, the z-score in [8] is 0.855 (inactive).

With `CC(C)CNC(=O)[C@@H]1c2ccccc2C(=O)N(C2Cc3ccccc3C2)[C@H]1c1ccc(CO)cc1`, the composite z-score is 0.192 in test [1]; -0.372 in test [2]; -0.0737 in test [3]; 0.261 in [4]; -0.51 in test [5]; 1.29 in [6]. Besides, the composite z-score in [7] was 1.39; in test [9], -0.316; in test [10], -0.166. In addition, in [8], the z-score was -1.56 (inactive).

For `C=C(CC1([C@@H](NP(=O)(c2ccccc2)c2ccccc2)[C@H]2C[C@@H]2CCN(C(=O)OCC)S(=O)(=O)c2ccc(C)cc2)CC1)c1ccccc1`, the composite z-score in test [1] was 0.0862; in test [2] it was -0.163; in [3], 0.226; in test [4], 0.821; in test [5] it was 1.67; in [6] it was 1.38. For the same compound, the composite z-score came out at 1.12 in test [7], 1.5 in [9] and 0.128 in test [10]. Besides, the z-score in test [8] is 0.894 (inactive).

Take `CCCCCCCCCCC(O)C1C=CC2C(=O)N(C)C(=O)C2N1N1CCCCC1` (stereo not given): the composite z-score is 0.449 in [1]; -0.346 in [2]; -0.213 in test [3]; -1.1 in test [4]; -1.96 in test [5]; 0.252 in test [6]. Moreover, the composite z-score in [7] is -0.413; in [9], -0.744; in test [10], -0.0423. Further, the z-score in test [8] was -0.635 (inactive).

For the compound `CC(C)C(=C=CC[C@@H](O)c1ccc(OCCO)cc1)CCO`, the composite z-score in test [1] was -0.226; in test [2], -0.0605; in test [3], -0.128; in [4], 0.127; in test [5], -0.0765; in [6], 0.346. The composite z-score in [7] was 0.402; in [9], -0.315; in test [10] it was 0.0505. The z-score in [8] was 0.0636 (inactive).

With `C[N+](C)(C)CCCCCCNC(=O)[C@H]1C[C@H]2C(=O)NCC(=O)N2[C@H]1c1cccc(OCCO)c1`, the composite z-score in test [1] is -0.513; in test [2], 0.44; in [3], -0.0316; in [4], 0.817; in test [5] it was -0.0407; in [6] it was 0.205. The composite z-score in [7] was 1.27; in test [9], -0.393; in test [10], -0.737. Also, the z-score in [8] was 2.33 (inactive).

As for `CC(C)(C)OC(=O)CC[C@]1(C(N)=O)N=C(c2ccc(OCCCO)cc2)O[C@H]1c1ccccc1CN=[N+]=[N-]`, the composite z-score worked out at 0.68 in test [1]; 1.13 in [2]; 0.191 in test [3]; 0.873 in test [4]; 1.53 in test [5]; 2.66 in test [6]. Moreover, the composite z-score in test [7] was found to be 1.47; in [9], 0.441; in test [10], 0.0722. Moreover, the z-score in test [8] is 5.29 (inactive).

As to `C[C@]1(C(=O)NCC(F)(F)F)c2ccccc2C(=O)N(Cc2ccc(OC(F)(F)F)cc2)[C@H]1c1ccc(CO)cc1`, the composite z-score is -0.303 in [1]; 0.67 in test [2]; -0.0757 in test [3]; 0.198 in test [4]; -0.298 in [5]; 0.0763 in [6]. The figures for the composite z-score in test [7], in test [9] and in [10] were 0.531, -0.209 and -0.0645, respectively. Further, the z-score in [8] was -3.89 (inactive).

Consider `O=C1O[C@H](c2ccccc2)[C@H](c2ccccc2)N2[C@H]1[C@@H](C(=O)NC[C@H](O)c1ccccc1)[C@]1(C(=O)Nc3ccc(C#CCCO)cc31)[C@H]2c1ccccc1OCCO`, for which the composite z-score is -0.211 in test [1]; 0.307 in test [2]; -0.141 in [3]; 0.453 in [4]; 0.253 in test [5]; 1.25 in [6]. Also, the composite z-score is 1.34 in test [7], 0.152 in [9] and 0.0505 in [10]. Further, the z-score in test [8] was -0.0302 (inactive).

With `COC(=O)C1=CC(CCCO)=CC(c2ccc(CN3CCCC3)cc2)N(Cc2sc3ccccc3c2Cl)C=C1C(=O)OC` (stereo not given), the composite z-score in test [1] amounted to 0.688; in [2] it was 2.31; in test [3], 0.321; in test [4], 1.31; in [5], 1.73; in test [6], 2.43. The composite z-score in [7] was determined as 1.32; in [9], 1.21; in test [10] it was 0.167. In addition, the z-score in test [8] is -0.591 (inactive).

In the case of `[N-]=[N+]=NCc1ccccc1C[C@]1(C(=O)O)COC(c2ccc(OCCCO)cc2)=N1`, the composite z-score in [1] is 0.895; in [2] it was -0.167; in [3], -0.0213; in [4] it was -0.461; in test [5], -0.664; in test [6], 1.57. The composite z-score in test [7] is 0.0238; in test [9], 0.0273; in test [10], 0.2. The z-score in test [8] was 0.277 (inactive).

With `CC=CC(O)C1C=CC2C(=O)N(C)C(=O)C2N1NC(=O)OC(C)(C)C` (stereo not given), the composite z-score is -0.0303 in test [1]; 0.371 in [2]; -0.072 in test [3]; 0.488 in test [4]; 1.16 in test [5]; 0.746 in [6]. The composite z-score in test [7] came out at 1.09; in test [9] it was 0.449; in [10], 0.108. For the same compound, the z-score in test [8] was 0.282 (inactive).

Turning to `O=C1C2C=CC(C(O)c3cccs3)N(Nc3ccccc3)C2C(=O)N1c1ccccc1` (stereo not given), the composite z-score in test [1] is 0.629; in test [2], -0.0855; in test [3], -0.0459; in test [4] it was 0.0873; in test [5], 0.878; in test [6], 0.97. The composite z-score is 0.964 in [7], 0.35 in test [9] and -0.0237 in [10]. Moreover, the z-score in [8] is -1.49 (inactive).

On to `CO[C@H]1O[C@H](CO)[C@@H](OC(=O)Nc2ccc(C(F)(F)F)cc2)[C@H](OC(=O)Nc2ccccc2-c2ccccc2)[C@H]1OC(=O)Nc1ccccc1-c1ccccc1`, for which the composite z-score in test [1] was -0.288; in test [2], 1.16; in [3], 0.0276; in [4] it was 0.988; in [5], 1.04; in test [6], 0.802. Moreover, the composite z-score in test [7] was 1.36; in test [9] it was 0.997; in test [10], -0.0645. In addition, in [8], the z-score is 2.53 (inactive).
